Measured values: PubChem BioAssay (EPA / NIEHS)
Several values for one entry are separate records, joined by “and”; a condition that tells them apart may be missing. Identical values can stand only once. Records with an inconclusive call do not appear. The source holds several records for some structures; these can differ, active in one and inactive in another. Activity calls are given as the source filed them. How the source made its calls: active means hit-call score of the fitted dose curve at least 0.9, where 1 is the maximum; inconclusive means response in the unintended direction; inactive means score below 0.9.

Columns and labels:
[1] = molecular target: Cellular tumor antigen p53 (Homo sapiens) (UniProt P04637); assay: TOX21_p53_BLA_p5_ratio: Tox21 HCT-116 p53 Agonism Beta-lactamase Assay, Ratio, Phase 5 (AID 2283599)
Cellular tumor antigen p53 (Homo sapiens), sequence (P04637 whole entry, looked up): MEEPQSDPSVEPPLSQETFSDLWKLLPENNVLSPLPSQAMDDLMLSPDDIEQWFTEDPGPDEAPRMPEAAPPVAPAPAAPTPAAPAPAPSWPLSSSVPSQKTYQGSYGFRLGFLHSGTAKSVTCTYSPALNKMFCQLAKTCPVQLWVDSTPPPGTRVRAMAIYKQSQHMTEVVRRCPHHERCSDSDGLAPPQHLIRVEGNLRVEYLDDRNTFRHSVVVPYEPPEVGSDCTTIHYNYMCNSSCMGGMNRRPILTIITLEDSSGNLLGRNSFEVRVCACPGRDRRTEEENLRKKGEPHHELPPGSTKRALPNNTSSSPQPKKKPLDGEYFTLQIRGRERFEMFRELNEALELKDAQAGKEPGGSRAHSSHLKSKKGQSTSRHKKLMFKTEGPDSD
How it was run: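 Beta-lactamase reporter ratio (blue 460 nm over green 530 nm, 405 nm excitation) after 2 h CCF4-AM loading, in HCT-116 cells exposed 16 h at 37 C to compounds pinned at 217-fold dilution. Increases relative to DMSO baseline scored.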

[2] = TOX21_p53_BLA_p5_viability: Viability Assessment in the Tox21 HCT-116 p53 Agonism Beta-lactamase Assay, Phase 5 (AID 2283600)
How it was run: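 Workflow: seed 4000 cells per well, wait 5 h, add compounds (DMSO, 217-fold dilution), incubate 16 h, load CCF4-AM 2 h, add CellTiter-Glo, read luminescence after 30 min.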

[3] = molecular target: Cellular tumor antigen p53 (Homo sapiens) (UniProt P04637); assay: TOX21_p53_BLA_p4_ratio: Tox21 HCT-116 p53 Agonism Beta-lactamase Assay, Ratio, Phase 4 (AID 2283601)
How it was run: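 Signal is the blue/green (460nm/530nm) ratio of cleaved versus uncleaved CCF4-AM substrate, read after 2 h substrate loading. Cells were HCT116 carrying the p53-responsive beta-lactamase reporter, dosed 16 h at 37C, 5% CO2; CellTiter-Glo measured in parallel.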

[4] = Tanguay_ZF_120hpf_MORT_legacy: (Legacy) Oregon State University Tanguay Lab 120 Hour Post-fertilization zebrafish Assay for Mortality (AID 2283633)
How it was run: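 5D WT zebrafish, chorion removed 4 hpf; 1 embryo/well from 6 hpf; static exposure to 120 hpf, 28C, dark, sealed. Final DMSO 0.64%. Readout: binary mortality, brightfield, 24 + 120 hpf; DMSO as negative control.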

[5] = Tanguay_ZF_120hpf_YSE_legacy: (Legacy) Oregon State University Tanguay Lab 120 Hour Post-fertilization zebrafish Assay for Yolk Sac Edema (AID 2283634)
How it was run: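 Dechorionate (pronase, 4 hpf) → place one 6 hpf embryo per well → static compound exposure, sealed and foil-covered, 28C, to 120 hpf → record yolk sac edema as present or absent. Final DMSO 0.64%.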

[6] = Tanguay_ZF_120hpf_EYE_legacy: (Legacy) Oregon State University Tanguay Lab 120 Hour Post-fertilization zebrafish Assay for Eye Malformation (AID 2283636)
How it was run: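 Binary brightfield scoring of eye defects at 120 hpf after static exposure from 6 hpf of single pronase-dechorionated wild-type embryos (28C, 0.64% DMSO). Non-mortality endpoints omitted where embryos died; fit vs DMSO.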

[7] = Tanguay_ZF_120hpf_SNOU_legacy: (Legacy) Oregon State University Tanguay Lab 120 Hour Post-fertilization zebrafish Assay for Snout Malformation (AID 2283637)
How it was run: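 Binary snout-malformation call at 120 hpf in wild-type 5D embryos, chorion removed by pronase, under static exposure from 6 hpf at 28C (0.64% DMSO). Embryos dying by 24 or 120 hpf excluded.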

[8] = Tanguay_ZF_120hpf_OTIC_legacy: (Legacy) Oregon State University Tanguay Lab 120 Hour Post-fertilization zebrafish Assay for Otic Vesicle Malformation (AID 2283639)
How it was run: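 Binary scoring of otic vesicle defects at 120 hpf in zebrafish (Tropical 5D) held under static exposure at 28C, sealed and shaded, with final DMSO 0.64%. Embryos dying by 24 or 120 hpf excluded; fitted positively against DMSO.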

[9] = Tanguay_ZF_120hpf_PE_legacy: (Legacy) Oregon State University Tanguay Lab 120 Hour Post-fertilization zebrafish Assay for Pericardial Edema (AID 2283640)
How it was run: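 Embryos from wild-type 5D adults were staged, then dosed in 0.64% DMSO. They were kept sealed in the dark at 28C until 120 hpf. Pericardial edema was then recorded as present or absent.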

[10] = Tanguay_ZF_120hpf_BRAI_legacy: (Legacy) Oregon State University Tanguay Lab 120 Hour Post-fertilization zebrafish Assay for Brain Malformation (AID 2283641)
How it was run: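 Wild-type 5D larvae, static waterborne exposure to 120 hpf, 28C, 0.64% v/v DMSO. Brightfield scoring of brain defects, binary; dead embryos excluded. Positive ctrl 5uM trimethyltin chloride.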

[11] = Tanguay_ZF_120hpf_PFIN_legacy: (Legacy) Oregon State University Tanguay Lab 120 Hour Post-fertilization zebrafish Assay for Pectoral Fin Malformation (AID 2283648);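 further: each larva judged yes or no for fin defect by brightfield with dead larvae skipped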
How it was run: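 Pectoral fin malformation was recorded as a binary endpoint at 120 hpf in wild-type Tropical 5D larvae, which had been dechorionated and exposed statically from 6 hpf at 28C in 0.64% DMSO. Dead embryos were excluded.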

[12] = Tanguay_ZF_120hpf_CFIN_legacy: (Legacy) Oregon State University Tanguay Lab 120 Hour Post-fertilization zebrafish Assay for Caudal Fin Malformation (AID 2283649)
How it was run: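 Binary presence or absence of caudal fin malformation at 120 hpf, read by brightfield microscopy, with DMSO as baseline. Larvae came from 5D wild-type embryos exposed statically from 6 hpf at 28C after pronase dechorionation.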

[13] = Tanguay_ZF_120hpf_PIG_legacy: (Legacy) Oregon State University Tanguay Lab 120 Hour Post-fertilization zebrafish Assay for Pigmentation Malformation (AID 2283650)
How it was run: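 Pigment malformation recorded as a binary call at 120 hpf in zebrafish (Tropical 5D) exposed singly from 6 hpf after pronase dechorionation. Static, sealed, 28C exposure, 0.64% DMSO; mortality excludes scoring; positive-direction fit against DMSO.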

[14] = Tanguay_ZF_120hpf_CIRC_legacy: (Legacy) Oregon State University Tanguay Lab 120 Hour Post-fertilization zebrafish Assay for Circulatory Malformation (AID 2283651)
How it was run: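 Binary circulatory malformation call at 120 hpf by brightfield imaging of zebrafish larvae; chorion removed at 4 hpf, static exposure from 6 hpf in sealed dark plates at 28C, final DMSO 0.64%; non-mortality endpoints skipped if embryo died.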

[15] = Tanguay_ZF_120hpf_SWIM_legacy: (Legacy) Oregon State University Tanguay Lab 120 Hour Post-fertilization zebrafish Assay for Swim Bladder Malformation (AID 2283654);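 further: swim bladder malformation in each larva scored yes or no under brightfield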
How it was run: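 Scoring is binary for swim bladder defects at 120 hpf, by brightfield inspection of zebrafish larvae. Embryos were exposed singly from 6 hpf after pronase dechorionation, at 28C with 0.64% DMSO; mortality excluded scoring.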

[16] = Tanguay_ZF_120hpf_TRUN_legacy: (Legacy) Oregon State University Tanguay Lab 120 Hour Post-fertilization zebrafish Assay for Truncated Body (AID 2283655)
How it was run: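 Truncated body is recorded as a binary endpoint at 120 hpf by brightfield imaging of wild-type 5D larvae. Exposure runs statically from 6 hpf at 28C with 0.64% DMSO; embryos dying earlier are not scored.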

[17] = Tanguay_ZF_120hpf_NC_legacy: (Legacy) Oregon State University Tanguay Lab 120 Hour Post-fertilization zebrafish Assay for Notochord and Tail Malformation (AID 2283656)
How it was run: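 Binary scoring of notochord distortion by brightfield microscopy; embryos dying were not scored. Wild-type Tropical 5D embryos, chorion removed, exposed singly and statically from 6 to 120 hpf, 28C, sealed, 0.64% DMSO.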

Measured: AC50

O=C(O)C1C(C(=O)O)C2(Cl)C(Cl)=C(Cl)C1(Cl)C2(Cl)Cl (stereo not given)
inactive: [1] | [2] | [3] | [4] | [5] | [6] | [7] | [8] | [9] | [10] | [11] | [12] | [13] | [14] | [15] | [16] | [17]

ClC(Cl)(Cl)c1ccccc1
inactive: [1] | [2] | [3] | [4] | [5] | [6] | [8] | [12] | [13] | [14]

c1ccc2c(c1)sc1ccccc12
inactive: [1] | [2] | [3]

CC1(C)CN=C(NN=C(/C=C/c2ccc(C(F)(F)F)cc2)/C=C/c2ccc(C(F)(F)F)cc2)NC1
active: [1] 44.7 µM | [2] 46.1 µM
inactive: [3]

Cc1cccc(N)c1
inactive: [1] | [2] | [3] | [4] | [5] | [6] | [7] | [9] | [10] | [12] | [13] | [14] | [15] | [16] | [17]

CCCCN(CCCC)N=O
inactive: [1] | [2] | [3] | [4] | [5] | [6] | [7] | [9] | [10] | [11] | [12] | [15] | [16]

CO/N=C(/C(=O)OC)c1ccccc1COc1ccccc1C
inactive: [1] | [2] | [3]

CNC(=O)Oc1ccc(N(C)C)c(C)c1
inactive: [1] | [2] | [3]

Cc1ccc(N)cc1N
active: [3] 14.7 µM
inactive: [1] | [2] | [3] | [4] | [6] | [7] | [8] | [9] | [10] | [13] | [14] | [15] | [16] | [17]

O=[N+]([O-])c1ccccc1
inactive: [1] | [2] | [3] | [4] | [5] | [6] | [7] | [8] | [9] | [10] | [11] | [12] | [14] | [15] | [16]

O=c1[nH]c2ccccc2c(=O)o1
inactive: [1] | [2] | [3]

CCN(CC)c1ccccc1
inactive: [1] | [2] | [3] | [4] | [5] | [7] | [8] | [9] | [10] | [12] | [14] | [15] | [16] | [17]

c1cc2c3c(cccc3c1)CC2
inactive: [1] | [2] | [3] | [4] | [5] | [6] | [7] | [8] | [9] | [10] | [11] | [12] | [13] | [14] | [15] | [17]

CC1=C(C(=O)Nc2ccccc2)S(=O)(=O)CCO1
inactive: [2]
active: [1] 15.8 µM | [3] 21 µM

ClC1=C(Cl)C2(Cl)C3C(Cl)C(Cl)CC3C1(Cl)C2(Cl)Cl (stereo not given)
inactive: [1] | [2] | [3] | [4] | [5] | [6] | [7] | [8] | [9] | [10] | [12] | [13] | [15]
active: [1] 86.4 µM | [2] 46.1 µM | [3] 63.5 µM

[N-]=[N+]=[N-]
inactive: [1] | [2] | [3] | [4] | [5] | [6] | [7] | [8] | [10] | [11] | [12] | [13] | [14] | [15] | [17]

O=P(OCC(Br)CBr)(OCC(Br)CBr)OCC(Br)CBr (stereo not given)
active: [1] 66.9 µM and 74.7 µM | [3] 75.7 µM and 73.6 µM
inactive: [2]

CCOP(=S)(OCC)SCn1nnc2ccccc2c1=O
inactive: [1] | [2] | [3]
